Shown are actives, neighbours in structure and some others; about 7.5% of the full set was active somewhere.
SMN2 splice up = enhancers of SMN2 splice variant expression. HEK293 SMN2-luciferase splicing reporter, luminescence, 30-36 h. Potency, µM (highest dose often 46.1 µM), most hits filed as activators. 210,000 compounds, 2.8% hits. AID 1458; also: nearly all actives have a fitted effect of over 55% in size
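HEK293 cells carry an SMN2 […]–luciferase reporter in which exon 7 inclusion puts luciferase in frame. Cells were plated 10-12 h before compound addition, then incubated 30-36 h at 37C. ONE-Glo luminescence was read; sodium butyrate at 4.5 mM final served as control.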
NPC1 promoter act = activates the NPC1 promoter. Potency, µM (series often up to 9.22 µM), usual class: activators. AID 485313. 320,000 compounds, 2.4% hits. Huh7 NPC1 promoter luciferase reporter, 24 h; also: nearly all actives have a fitted effect of over 60% in size
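NPC1 promoter–luciferase Huh7 cells; 24 h compound; luminescence.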
ELG1 genotoxic = induces genotoxicity in HEK293T cells with luciferase-tagged ELG1. HEK293T ELG1-luciferase reporter, luminescence, 16 h. Potency, µM (series often up to 46 µM), most hits filed as activators. 330,000 compounds, 1.3% hits. AID 504466; also: nearly all actives have a fitted effect of over 60% in size
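Luminescence read-out: rising ELG1-luciferase signal, reflecting elevated ELG1 protein under genetic stress, flags genotoxic compounds. Cells were treated for 16 hr at 37 °C before ONE-Glo detection.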
FLuc counter = counter-screen for miR-21 project: firefly luciferase inhibitors or activators | purified FLuc, Km substrates, luminescence inhibition | Potency, µM (highest dose often 57.5 µM), usual class: inhibitors | 360,000 compounds, 6.9% hits; also: nearly all actives have a fitted effect of over 55% in size
Target sequence (P08659 whole entry, looked up): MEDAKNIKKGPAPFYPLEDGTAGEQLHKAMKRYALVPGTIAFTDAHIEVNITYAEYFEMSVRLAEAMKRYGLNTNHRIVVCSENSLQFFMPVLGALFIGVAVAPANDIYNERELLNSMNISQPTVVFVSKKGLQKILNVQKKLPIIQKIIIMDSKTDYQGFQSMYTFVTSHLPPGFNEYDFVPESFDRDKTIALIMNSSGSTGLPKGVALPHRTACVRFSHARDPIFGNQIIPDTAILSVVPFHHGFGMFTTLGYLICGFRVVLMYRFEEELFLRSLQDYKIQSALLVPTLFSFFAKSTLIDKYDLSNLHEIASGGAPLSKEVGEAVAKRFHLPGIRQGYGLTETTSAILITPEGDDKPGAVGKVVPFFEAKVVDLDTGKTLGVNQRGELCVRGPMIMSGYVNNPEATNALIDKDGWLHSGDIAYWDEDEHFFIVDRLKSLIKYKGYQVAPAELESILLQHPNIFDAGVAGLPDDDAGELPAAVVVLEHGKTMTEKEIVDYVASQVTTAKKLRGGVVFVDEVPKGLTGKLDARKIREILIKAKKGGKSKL
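Biochemical qHTS of compounds, final roughly 60 µM downward over six points, against 10 nM purified firefly luciferase using Km concentrations of substrates (10 uM D-luciferin, 10 uM ATP) in Tris acetate pH 7.5 buffer; luminescence output.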
Luc counter = blocks Kinase-Glo luciferase, a counter-screen artifact; AID 1379; 200,000 compounds, 0.28% hits; Kinase-Glo luciferase, ATP luminescence, 8 min; Potency, µM (doses to about 38.3 µM), hits mostly inhibitors; Q27757; also: nearly all actives have a fitted effect of over 60% in size
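Light output from Kinase-Glo luciferase with luciferin and 10 uM ATP in 50 mM imidazole pH 7.2, KCl, MgCl2, Tween 20, BSA; compound pin-delivered, 8-min ambient incubation, then luminescence read.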
Rab9 promoter act = activators of Rab9 promoter | Potency, µM (highest dose often 9.22 µM), actives largely listed as activators | AID 485297 | Huh7 Rab9 promoter-luciferase reporter, luminescence, 24 h | 320,000 compounds, 2.8% hits; also: nearly all actives have a fitted effect of over 60% in size
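Huh7 cells stably carrying Rab9 promoter–luciferase reporter, plated 1500 cells/well, compound added after 2 h and incubated 24 h at 37 °C; luciferase luminescence then read after 10 min with detection reagent.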
Numbers stand for hits; - = inactive; ? = inconclusive; . = not tested or not shown. Calls follow the shape of the dose curve; as a rule, active = well fitted curve in the direction sought with a large enough effect; inconclusive = small, poorly fitted or top-dose-only effect, or another doubt; inactive = no such curve, though single readings can be large; an effect the other way counts as inactive or inconclusive.

SMILES	SMN2 splice up	NPC1 promoter act	ELG1 genotoxic	FLuc counter	Luc counter	Rab9 promoter act
COc1ccc(NC(=O)Cn2c(=O)oc3cc(S(=O)(=O)NCc4ccccc4)ccc32)c(OC)c1	.	.	.	-	.	.
C/C(=N\NC(=O)c1cc(-c2ccc(C)s2)[nH]n1)c1ccco1	11.2µM	-	-	21.3µM	-	-
Cc1ccc(-c2cc(C(=O)N3CC(C)OC(C)C3)c3ccccc3n2)o1 (stereo unspecified)	.	-	-	10.7µM	.	-
Clc1ccccc1N/N=C/c1ccc2c(c1)OCO2	20µM	2.8µM	?	11µM	-	2.8µM
CCC(=O)Nc1ccc2ccccc2c1	-	-	-	?	-	-
COc1ccccc1CNC(=O)CSc1ccccc1	?	?	?	?	-	3.16µM
Cc1ccnc(NC(=O)Nc2cccc(F)c2)n1	11µM	2.2µM	?	7.6µM	-	1.1µM
Cc1ccc(-c2ccc(=O)n(CC(=O)NC(C)c3ccccc3)n2)cc1 (stereo unspecified)	.	.	.	-	.	.
O=c1c2oc3nc4c(cc3c2ncn1CCCc1ccccc1)CCCC4	.	-	-	24µM	.	?
O=C(Nc1ccc2c(c1)CCC2)Nc1ccccc1Cl	.	1.4µM	2.3µM	1.5µM	.	1.8µM
COc1cc(Cl)ccc1OCc1cc(C(=O)N2CCCCCC2)no1	.	-	-	?	.	-
CC1CN(C(=O)N2CCC(C(=O)N3CCN(c4ccccc4)CC3)CC2)c2cc(Cl)ccc2O1 (stereo unspecified)	.	.	.	-	.	.
O=C(NNC(=O)c1cc(-c2ccncc2)nc2ccccc12)c1ccccc1F	.	-	-	24µM	.	-
CC1=CC(C)(C)[N+](C)(C)c2ccccc21	.	-	-	-	-	-
O=C(COC(=O)c1ccccc1-n1cnnn1)c1ccc(Br)cc1	.	-	18.3µM	5.36µM	.	-
O=C(NNC(=O)C1CC1)c1ccc(-c2ccccc2)cc1	-	-	-	-	-	-
C(=N\N=C\c1cccs1)/c1cccs1	?	?	-	2.1µM	-	2µM
COc1cc(/C=N/NC(=O)c2cc3ccccc3[nH]2)ccc1O	.	-	-	17µM	.	-
CCc1ccc(OCC(=O)NCc2ccco2)c(Br)c1	-	?	?	9.5µM	-	?
Cc1ccc(NC(=O)NCCOCCn2c(=O)oc3ccccc32)c(C)c1	-	.	.	-	.	.
C/C(=N/Nc1ncc(Br)cn1)c1ccc(Br)cc1	.	-	-	-	.	-
O=C(N/N=C/c1cccnc1)c1cc(-c2ccc(Br)cc2)nc2ccccc12	.	-	-	6.75µM	.	-
CC(=O)c1ccccc1OCc1ccc(S(=O)(=O)Cc2ccccc2)cc1	.	-	-	-	.	-
COc1cccc2sc(N(Cc3cccnc3)C(=O)Cc3ccccc3)nc12	.	.	.	-	.	.
N=C1Sc2ccccc2C2=NCCCN12	-	.	.	.	-	.
SMILES	SMN2 splice up	NPC1 promoter act	ELG1 genotoxic	FLuc counter	Luc counter	Rab9 promoter act
O=C(NCCNC(=O)c1ccco1)c1ccc(F)cc1	-	-	-	-	-	-
Cc1noc(NS(=O)(=O)c2ccc(N/C=C\C(=O)c3ccncc3)cc2)c1C	-	-	-	-	-	-
COc1ccc(C)cc1NC(=O)c1sc2ncn(CC(=O)N3CCCCC3)c(=O)c2c1C	.	-	-	-	.	-
Cc1nc2ccc(S(=O)(=O)Nc3ccc(-c4nc5cccnc5s4)cc3)cc2s1	?	-	-	?	-	-
O=C(Nc1ccc2nn(-c3ccccc3)nc2c1)c1cccnc1	-	3.55µM	-	?	-	?
O=C(N[C@@H](Cc1c[nH]c2ccccc12)C(=O)O)c1ccccc1Cl	.	-	-	-	.	-
COc1ccc(-c2ccc(C(=O)O)c(=O)[nH]2)cc1	?	-	-	-	-	-
Cc1ccc(C)c(NC(=O)CSc2ncc(S(=O)(=O)c3ccc(C)c(Cl)c3)c(=O)[nH]2)c1	.	.	.	11µM	.	.
O=C(Nc1ccc2nc(SCC(=O)N3CCCC3)sc2c1)c1ccccc1	.	.	.	-	.	.
Fc1cccc(CSc2ccc(-c3cccs3)nn2)c1	.	.	.	9.5µM	.	.
COC(=O)c1ccc(NC(=O)CC2C(=O)N(c3cccc(OC)c3)C(=O)N2Cc2cccc(OC)c2)cc1 (stereo unspecified)	.	.	.	-	.	.
CC1CCN(S(=O)(=O)c2ccc3c(ccc(=O)n3CC(=O)Nc3ccc(C(C)C)cc3)c2)CC1	.	.	.	-	.	.
Cc1cc(=O)n(-c2ccc3ccccc3n2)[nH]1	-	-	?	?	-	-
CCOc1ccc(CC(=O)NCCS(=O)(=O)N2CCN(c3ccccc3OC)CC2)cc1	.	.	.	-	.	.
COc1ccc(-n2cnnc2SCC(=O)NCc2cccs2)cc1	-	-	-	-	-	-
Cc1ccc(N/N=C/c2c(O)cc(C)oc2=O)cc1	-	-	-	13.5µM	-	-
Cc1ccc(NC(=O)c2c(C)oc3ccc(O)c(CN4CCCCCC4)c23)cc1	-	.	.	-	.	.
O=C(Nc1ccc(SC(F)F)cc1)c1ccc2c(=O)n3c(nc2c1)CCC3	.	-	-	2.4µM	.	?
O=C(Nc1nnc(C(F)(F)F)s1)C1COc2ccccc2O1 (stereo unspecified)	-	-	-	?	-	-
CCc1nnc(NS(=O)(=O)c2ccc(NC(=O)c3ccc(C#N)cc3)cc2)s1	.	-	-	?	.	-
COc1cccc(NC(=O)c2ccc(NC(C)=O)cc2)c1	-	-	?	?	-	?
COc1ccc(-c2noc(CCC(=O)Nc3ccccc3Cl)n2)cc1OC	-	.	.	-	.	.
CC(C)CN(C[C@@H](O)[C@H](Cc1ccccc1)NC(=O)O[C@H]1CCOC1)S(=O)(=O)c1ccc(N)cc1	.	.	.	.	-	.
COc1cc(C(=O)N2CCN(C(=O)COc3ccc4ccccc4c3)CC2)cc(OC)c1OC	-	-	-	11µM	-	-
C/C(=N\NC(=O)c1cc2ccccc2cc1O)c1ccc2c(c1)OCO2	-	-	-	9.53µM	-	-
SMILES	SMN2 splice up	NPC1 promoter act	ELG1 genotoxic	FLuc counter	Luc counter	Rab9 promoter act
Cc1ccc(NC(=O)/C(C#N)=C/c2ccc(-c3ccc(Cl)c(C(=O)O)c3)o2)cc1C	-	.	.	3.79µM	.	.
O=C(O)COc1ccc(/C=N/NC(=O)COc2nsnc2N2CCOCC2)cc1	.	-	-	-	-	-
O=C(N/N=C/c1cccc2ccccc12)c1cccc(F)c1	.	-	-	21µM	.	-
c1ccc(-c2cc(-c3ccccc3)c3c(n2)-c2ccccc2OC3)cc1	-	.	.	?	.	.
Cc1nc2ccccc2n1CCc1nc2c3ccccc3nc(SCc3ccc(C#N)cc3)n2n1	.	.	.	-	.	.
Cc1ccc(NC(=O)c2ccc3c(=O)n4c(nc3c2)CCCCC4)cc1F	.	-	-	?	.	-
CC1=NN(c2ccccc2)C(=O)/C1=C/C=C/C=C/N(C)C	-	-	-	?	?	-
CCOC(=O)c1nc2sc3c(c2c(=O)[nH]1)CCCC3	-	-	-	19µM	-	-
O=C(O)c1ccccc1N/N=C/c1cc(Br)cc(Br)c1O	.	1.58µM	?	7.57µM	.	1.41µM

Assay outcomes deposited in PubChem by National Center for Advancing Translational Sciences (NCATS).
